Each structure is given as a SMILES string. Several values for one entry are separate records, joined by “and”; a condition that tells them apart may be missing. Equal entries are not always repeated. Where a structure was tested more than once in an assay, its records may differ in their call. Activity calls are given as the source filed them. No stated cut-off is given here; in the data, active means fold change permeability below about 0.7 or above about 1.3; inactive means in between. Positions of bridges follow the written chain, without caps; N, C: chain ends. Non-standard residues stand in square brackets, D forms with d. Residues, ends and D or L forms follow the SMILES beside them. hArg = N=C(N)NCCCC[CH](N)C(=O)O; Mpa = O=C(O)CCS

This test is described as follows: modulators of brain endothelial barrier permeability, primary screen, cell-based, FITC-avidin fluorescence, HTS (AID 1963498). Further: test concentration not given here. The conditions noted are these: actives lie on both sides.
With `C=CCNc1ncnc2ccc(Br)cc12`, the fold change permeability was 1.2 (inactive).

Regarding `NC(=O)C1CSSCCC(=O)NC(CCCCN=C(N)N)C(=O)NCC(=O)NC(CC(=O)O)C(=O)NC(Cc2c[nH]c3ccccc23)C(=O)N2CCCC2C(=O)N1` (centres undefined) ([Mpa][hArg]GDWPC-NH2; disulfide 1-7; configuration not given here), the fold change permeability was 0.9 (inactive).

Consider `O=C(O)[C@H]1NCCC[C@H]1C(=O)O`, for which the fold change permeability is 1 (inactive).

`CCc1ccc2c(-c3cccc(Cl)c3)nc(=O)n(CC)c2n1`: the fold change permeability is 1.5 (active).

For `O=C1c2ccccc2-c2n[nH]c3cccc1c23`, the fold change permeability is 1.5 (active).

For the compound `C#CCN(C)CCCOc1ccc(Cl)cc1Cl`, the fold change permeability is 1.3 (active).

With `N[C@H](CCCP(=O)(O)O)C(=O)O`, the fold change permeability is 1.3 (active).

Turning to `Cc1cccc(-c2[nH]ncc2-c2ccc3ncccc3n2)n1`, the fold change permeability was 0.7 (active).

With `O=C(c1ccccc1)c1ccc2n1CCC2C(=O)O` (centres undefined), the fold change permeability is 2 (active).

For the compound `CCN1CCC[C@H]1CNC(=O)c1cc(S(N)(=O)=O)ccc1OC`, the fold change permeability is 0.7 (active).

Regarding `O=C(O)Cn1c(C(=O)Nc2nc(-c3ccccc3Cl)cs2)cc2ccccc21`, the fold change permeability was 1.3 (active).

Regarding `S=C(Nc1ccccc1)Nc1nccs1`, the fold change permeability was 1.3 (active).

On to `CSC(N)=NCCC[C@H](N)C(=O)O`, for which the fold change permeability is 0.7 (active).

As to `CCCCN(Cc1ccccc1)C(=O)c1ccc(S(=O)(=O)Nc2ccccc2)cc1`, the fold change permeability was 1.8 (active).

For the compound `COc1ccccc1N1CCN(CCN(C(=O)C2CCCCC2)c2ccccn2)CC1`, the fold change permeability is 2 (active).

Take `N#Cc1ccc(-c2csc(NN=C3CCCC3)n2)cc1`: the fold change permeability is 1.7 (active).

In the case of `Oc1cc2c(cc1O)CN(C(=S)NCCc1ccc(Cl)cc1)CCC2`, the fold change permeability was 1.8 (active).

As for `C[C@@](Cc1ccc(O)c(O)c1)(NN)C(=O)O`, the fold change permeability is 1.2 (inactive).

In the case of `CN(C)[C@@H]1C(=O)C(C(N)=O)=C(O)[C@@]2(O)C(=O)C3=C(O)c4c(O)ccc(Cl)c4[C@@H](O)[C@H]3C[C@@H]12`, the fold change permeability is 1 (inactive).

Regarding `O=C1NC(=O)/C(=C/c2ccc(-c3ccc(F)cc3O)o2)S1`, the fold change permeability is 1 (inactive).

Consider `CCCCCCNc1nc(NC2CCN(C)CC2)c2cc(OC)c(OC)cc2n1`, for which the fold change permeability was 1 (inactive).

As to `COc1ccc(Oc2c(Cl)cnn(C3c4ccccc4-c4ccccc43)c2=O)cc1`, the fold change permeability was 1.4 (active).

In the case of `CCCN(CCC)C(=O)C(CCC(=O)O)NC(=O)c1ccccc1` (centres undefined), the fold change permeability was 0.7 (active).

`CCN(CC)CCCCCCCCOC(=O)c1cc(OC)c(OC)c(OC)c1`: the fold change permeability was 1.1 (inactive).

As to `O=C(c1cccc(-c2ccc(-c3cn(C(=O)N4CCCCC4c4ccccc4)nn3)cc2)c1)N1CCCCC1` (centres undefined), the fold change permeability was 1.1 (inactive).

Turning to `Cc1ccc(C(=O)Nc2ccc(S(=O)(=O)O)c3cc(S(=O)(=O)O)cc(S(=O)(=O)O)c23)cc1NC(=O)c1cccc(NC(=O)Nc2cccc(C(=O)Nc3cc(C(=O)Nc4ccc(S(=O)(=O)O)c5cc(S(=O)(=O)O)cc(S(=O)(=O)O)c45)ccc3C)c2)c1`, the fold change permeability is 1.3 (active).

Regarding `c1ccc(CN2CCC3(CCCc4ccccc43)CC2)cc1`, the fold change permeability is 1.6 (active).

In the case of `Cc1cc(Cl)ccc1OCCCC(=O)NO`, the fold change permeability was 1 (inactive).

Turning to `CC(N)=O`, the fold change permeability was 0.9 (inactive).

In the case of `CC(Nc1nc(N2CCNCC2)nc2ccccc12)c1ccccc1` (centres undefined), the fold change permeability is 2.4 (active).

Turning to `CN(C)CCCc1cc(C(=O)Nc2ccc(-c3ccncc3)cc2)ccc1O`, the fold change permeability was 1 (inactive).

As to `CCNCc1nc2c(N)nc3ccccc3c2n1CC(C)(C)O`, the fold change permeability is 1.1 (inactive).

As to `Cc1cn([C@H]2C=C[C@@H](CO)O2)c(=O)[nH]c1=O`, the fold change permeability was 1.2 (inactive).

Consider `O=C1NC(=O)C(c2ccccc2)(c2ccccc2)N1`, for which the fold change permeability was 1.3 (active) and 1.1 (inactive).

As to `O=c1[nH]c2cc(Cl)ccc2c(O)c1-c1cccc(Oc2ccccc2)c1`, the fold change permeability is 1.4 (active).

For `Cn1c(=O)c2[nH]c(C3CCCC3)nc2n(C)c1=O`, the fold change permeability was 1.3 (active).

Consider `Cc1ccc(/C(=C\CN2CCCC2)c2ccccn2)cc1`, for which the fold change permeability is 0.8 (inactive).

For `COc1ccccc1N1CCN(CCCCN2C(=O)c3ccccc3C2=O)CC1`, the fold change permeability was 0.9 (inactive).

For `O=C1CN2Cc3c(ccc(Cl)c3Cl)N=C2N1`, the fold change permeability was 1.1 (inactive).

The values above are taken from PubChem BioAssay.
